target: Pyruvate kinase PKM (Homo sapiens) (UniProt P14618); experiment: Secondary Concentration-Response Assay for Activators of Human Muscle isoform 1 Pyruvate Kinase: for Probe SAR; conditions: purified hPK-M1, ATP production, Kinase-Glo luminescence
Text: NIH Chemical Genomics Center [NCGC]
Matthew G. Vander Heiden, M.D., Ph.D. [Harvard Medical School, 77 Avenue Louis Pasteur, Boston, MA 02115]
Human pyruvate kinase […] (hPK-M1) enzyme was supplied as a highly purified (>95% pure) preparation from Harvard Medical School and assayed for its ability to generate ATP from ADP using phosphoenolpyruvate (PEP) as a substrate. ATP generation was detected in a coupled reaction by luciferase-mediated luminescence, an ATP-dependent process. Pyruvate kinase substrates, PEP and ADP, were present in the assay at Km and approximately 10-fold below Km respectively. The enzyme was assayed at an intermediate level of activity to screen for both inhibitors and activators.
NCGC Assay Protocol Summary for M1-isoform:
Three uL of substrate mix (at r.t.) in assay buffer (50 mM Imidazole pH7.2, 50 mM KCl, 7 mM MgCl2, 0.01% Tween 20, 0.05% BSA) was dispensed into white solid bottom 1,536 well microtiter plates so that the final concentrations of substrates in the assay were 0.1 mM ADP and 0.5 mM PEP. 23 nL of compound were delivered by a pin tool and 1 uL of enzyme mix (final concentration of 1 nM) in assay buffer (4 degree Celsius) was added. Plates were incubated at room temperature for 1 hour. Two uL of detection mix (Kinase-Glo, Promega; at 4 degree Celsius protected from light) was added and luminescence read by a ViewLux (Perkin Elmer) at 1 second exposure/plate. Data were normalized to the uninhibited (row 31). Additionally, a no enzyme and 5-fold enzyme control was dispensed in row 32, split equally between the two conditions.

Sequence of Pyruvate kinase PKM (Homo sapiens) (P14618 whole entry, looked up, canonical isoform): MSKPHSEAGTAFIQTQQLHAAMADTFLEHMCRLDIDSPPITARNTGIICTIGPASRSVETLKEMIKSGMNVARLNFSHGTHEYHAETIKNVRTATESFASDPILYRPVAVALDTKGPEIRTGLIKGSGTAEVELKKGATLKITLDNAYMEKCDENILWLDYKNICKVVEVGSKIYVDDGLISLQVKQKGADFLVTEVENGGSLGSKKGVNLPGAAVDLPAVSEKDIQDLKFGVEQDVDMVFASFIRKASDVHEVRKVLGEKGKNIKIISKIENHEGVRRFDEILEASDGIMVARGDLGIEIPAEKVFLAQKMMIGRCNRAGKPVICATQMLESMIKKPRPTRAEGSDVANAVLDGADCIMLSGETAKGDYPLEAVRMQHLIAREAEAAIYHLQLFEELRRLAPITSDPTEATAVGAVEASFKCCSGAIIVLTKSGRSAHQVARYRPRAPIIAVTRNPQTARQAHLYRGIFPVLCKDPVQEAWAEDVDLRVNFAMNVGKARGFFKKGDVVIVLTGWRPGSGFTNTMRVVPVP

Max response, inactive:
O=C1CCc2cc(S(=O)(=O)Nc3cccc(Oc4ccccc4)c3)ccc2N1 -2.73%
CN(C)c1cccc(S(=O)(=O)N2CCCN(S(=O)(=O)c3ccc4c(c3)OCCO4)CC2)c1 1.92%
Nc1cccc(S(=O)(=O)N2CCCN(S(=O)(=O)c3ccc4c(c3)OCCO4)CC2)c1 -0.314%
Cc1cc2c(s1)c1cnn(Cc3cc(F)ccc3F)c(=O)c1n2C 4.73%
Cc1cc2c(s1)c1cnn(Cc3cc(F)c(F)cc3F)c(=O)c1n2C -8.12%
O=C1CCc2cc(S(=O)(=O)Nc3ccc(Cl)c(Cl)c3)ccc2N1 4.63%
O=C1CCc2cc(S(=O)(=O)Nc3cc(F)cc(Cl)c3)c(F)cc2N1 1.25%
CC(C)Nc1cccc(S(=O)(=O)N2CCCN(S(=O)(=O)c3ccc4c(c3)OCCO4)CC2)c1 4.41%
Cc1cc2c(s1)c1cnn(Cc3c(Cl)ccc(C)c3F)c(=O)c1n2C 4.91%
Cn1c2cc(S(C)=O)sc2c2cnn(Cc3cccc(N)c3)c(=O)c21 (stereo not given) 2.91%
